In the library only some 6.5% were active in any assay of this set; here they are far more common.
FMDV antiviral = antivirals against foot and mouth disease virus; FMDV antiviral cell-based qHTS; Potency, µM (highest dose often 57.9 µM), hits mostly inhibitors; actives 1.2% (n = 410,000); AID 1159524; calls by dose curve; tested in HEK293T cells; also: read-out not given here; nearly all actives have a fitted effect of over 45% in size
MARV entry inh = Marburg virus entry inhibition. Potency, µM (top dose mostly 37.8 µM), actives largely listed as inhibitors. actives 1.8% (n = 300,000). AID 540276. Marburg virus pseudotyped entry inhibition, cell reporter; calls by dose curve; tested in HEK293 cells
HCMV inh = inhibitors of human cytomegalovirus | actives 4.5% (n = 410,000) | HFF cells, HCMV-luciferase reporter, 72 h; hits give low values | AID 1259415 | activity change, negative = inhibition, % at 57.5 µM; in the data active = activity change below about -60%; inconclusive = no clear call, values can overlap the other calls; inactive = above about -39%
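HFF cells seeded 16 h at 37C, treated with compounds, infected with luciferase-reporter HCMV at MOI 1 PFU/cell; luciferase read at 72 h post infection, normalized to buffer-only and Salinomycin controls.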
Lassa entry inh = blocks Lassa virus binding to or entry into cells | Potency, µM (titrated, usually from 37.9 µM), hits mostly inhibitors | Lassa virus pseudotype entry inhibition, cell reporter | actives 1.2% (n = 300,000); calls by dose curve; tested in HEK293 cells; also: nearly all actives have a fitted effect of over 50% in size
Vaccinia Venus = vaccinia inhibition (Venus reporter) | actives 0.46% (n = 330,000) | AID 720580 | Potency, µM (top dose mostly 36.5 µM), actives largely listed as inhibitors | Vaccinia virus Venus reporter expression, fluorescence; calls by dose curve; tested in A549 cells; also: nearly all actives have a fitted effect of over 30% in size
VACV mCherry inh = inhibitors of vaccinia virus infection (mCherry reporter signal); Vaccinia virus mCherry reporter infection, fluorescence; Potency, µM (titrated, usually from 36.5 µM), most hits filed as inhibitors; actives 0.63% (n = 310,000); calls by dose curve; tested in A549 cells; also: nearly all actives have a fitted effect of over 35% in size
Of the large screens only hits and unclear results are named; the others gave an inactive call; ! = not confirmed by another sample.

COC(=O)c1ccc(NC(=O)CSc2nncn2-c2ccccn2)cc1	HCMV inh -71.8
Nn1c(C2COc3ccccc3O2)n[nH]c1=S (centres undefined)	none (no result: MARV entry inh, Lassa entry inh, Vaccinia Venus, VACV mCherry inh)
CCOc1cc(Br)c(C(=O)O)cc1OCC	none (no result: Vaccinia Venus, VACV mCherry inh)
CCOC(=O)c1ccc(NC(=S)NNC(C)(C)C)cc1	HCMV inh -74 (no result: Lassa entry inh, Vaccinia Venus, VACV mCherry inh)
COc1ccc(CC(=O)Nc2cccc(/C(C)=N/NC(=O)c3cccc([N+](=O)[O-])c3)c2)cc1	MARV entry inh inconclusive, Lassa entry inh 11.2µM
Cc1cc(C)c(S(=O)(=O)Nc2cc(-c3cn4ccccc4n3)ccc2C)cc1C	Lassa entry inh inconclusive
COc1cc2c(cc1NC(=O)Nc1ccc(F)cc1)oc1ccccc12	HCMV inh -66
O=C1C2ON(c3ccccc3)C(c3ccncc3)C2C(=O)N1c1ccc(N2CCOCC2)cc1 (centres undefined)	HCMV inh -75 (no result: Lassa entry inh)
N#C/C(=C\c1ccc(Oc2ccc(C(F)(F)F)cc2[N+](=O)[O-])cc1)c1nc2ccccc2[nH]1	FMDV antiviral 25µM, MARV entry inh inconclusive, Lassa entry inh inconclusive (no result: VACV mCherry inh)
Cc1ccc(NC(=O)CSc2ncc3c(n2)-c2ccc(Cl)cc2N(C)S3(=O)=O)cc1F	none (no result: MARV entry inh)
COc1ccc(CCC(=O)N/N=C/c2ccc3c(c2)OCO3)cc1	Lassa entry inh 0.1µM
Cc1cccn2c(=O)c3cc(C(=O)NCCc4ccccc4)c(=N)n(CCCn4ccnc4)c3nc12	MARV entry inh inconclusive
CCOc1ccc(Nc2oc(-c3ccc(COc4ccc(OC)cc4)o3)nc2C#N)cc1	HCMV inh -81, VACV mCherry inh inconclusive
COc1ccc(CC(=O)Nc2ccc3nc(Nc4ccc(OC)cc4)cc(C)c3c2)cc1	HCMV inh -86 (no result: MARV entry inh)
Cc1ccccc1Oc1nc2c(c(=O)n(C)c(=O)n2C)n1Cc1ccc(Br)cc1	none
O=C1CC(NNC(=O)c2cccc(F)c2)C(=O)N1 (centres undefined)	none (no result: Lassa entry inh, Vaccinia Venus, VACV mCherry inh)
O=C(/C=C/c1cccnc1)c1ccc(O)cc1	MARV entry inh inconclusive, HCMV inh -88
O=C(Cn1cnc2c(nc3n2CCCCC3)c1=O)Nc1ccc(F)c(Cl)c1	none (no result: MARV entry inh)
CCOc1ccc(S(=O)(=O)Nc2cc3c(C(=O)OCc4ccccc4)c(C)oc3c3ccccc23)cc1	MARV entry inh inconclusive, HCMV inh -84.0, Lassa entry inh inconclusive
Cc1ccccc1CNC(=O)C1CCN(c2nnc(C)c3c(C)n(-c4ccccc4)nc23)CC1	none (no result: MARV entry inh)
CCC(C)(C)n1nnnc1C(c1cc2ccc(OC)cc2[nH]c1=O)N1CCc2ccccc21 (centres undefined)	MARV entry inh inconclusive (no result: Vaccinia Venus, VACV mCherry inh)
CCCCN(c1ccccc1)c1ncnc(N)c1[N+](=O)[O-]	HCMV inh -102.3 (no result: Vaccinia Venus, VACV mCherry inh)
Cc1cc(C)n2nc(SCC(=O)Nc3cccc(C(F)(F)F)c3)nc2n1	HCMV inh inconclusive
CCOc1ccccc1C(=O)Nc1cnn(Cc2ccc(F)cc2)c1	MARV entry inh inconclusive, HCMV inh -63.4, VACV mCherry inh inconclusive
COc1ccc2cc3c(N)nn(C(=O)c4ccc(OC)c(OC)c4)c3nc2c1	none
O=C(COC(=O)c1ccc2c(c1)C(=O)N(c1cccc3ncccc13)C2=O)c1ccc(Cl)cc1	FMDV antiviral inconclusive, MARV entry inh inconclusive, HCMV inh -89, Lassa entry inh inconclusive
Cc1cc(/C=C2\SC(=S)N(C)C2=O)c(C)n1-c1ccccc1O	FMDV antiviral inconclusive, MARV entry inh inconclusive, Lassa entry inh inconclusive, VACV mCherry inh inconclusive
C[C@]12CCC(=O)C[C@@H]1CC[C@@H]1[C@@H]2CC[C@]2(C)[C@@H](C(=O)COC(=O)CCC(=O)O)CC[C@@H]12	HCMV inh -61!
OC(c1cccnc1)c1ccc2c(c1)CN(Cc1cccc3c1OCO3)CCO2 (centres undefined)	none (no result: MARV entry inh, HCMV inh, Lassa entry inh)
CCN(CC)CCNC(=O)c1ccc2c(=O)n3nc(Nc4ccccc4OC)sc3nc2c1	HCMV inh -101.2, VACV mCherry inh inconclusive (no result: MARV entry inh)
COc1ccc(OC)c(CNC(=O)c2cc3cc4ccc(OC)cc4nc3o2)c1	none
CCN1C(C(=O)c2ccccc2)=C(OC(=O)COc2ccc(OC)cc2)c2ccccc2S1(=O)=O	HCMV inh inconclusive

Source: PubChem BioAssay (National Center for Advancing Translational Sciences (NCATS))
